TDP1 block: inhibitors of human tyrosyl-DNA phosphodiesterase TDP1; Q9NUW8; recombinant TDP1, AlphaScreen DNA substrate cleavage; Potency, µM (top dose mostly 130 µM), hits mostly inhibitors; 350,000 compounds, 0.28% hits; note: nearly all actives have a fitted effect of over 40% in size
Target sequence (Q9NUW8 whole entry, looked up): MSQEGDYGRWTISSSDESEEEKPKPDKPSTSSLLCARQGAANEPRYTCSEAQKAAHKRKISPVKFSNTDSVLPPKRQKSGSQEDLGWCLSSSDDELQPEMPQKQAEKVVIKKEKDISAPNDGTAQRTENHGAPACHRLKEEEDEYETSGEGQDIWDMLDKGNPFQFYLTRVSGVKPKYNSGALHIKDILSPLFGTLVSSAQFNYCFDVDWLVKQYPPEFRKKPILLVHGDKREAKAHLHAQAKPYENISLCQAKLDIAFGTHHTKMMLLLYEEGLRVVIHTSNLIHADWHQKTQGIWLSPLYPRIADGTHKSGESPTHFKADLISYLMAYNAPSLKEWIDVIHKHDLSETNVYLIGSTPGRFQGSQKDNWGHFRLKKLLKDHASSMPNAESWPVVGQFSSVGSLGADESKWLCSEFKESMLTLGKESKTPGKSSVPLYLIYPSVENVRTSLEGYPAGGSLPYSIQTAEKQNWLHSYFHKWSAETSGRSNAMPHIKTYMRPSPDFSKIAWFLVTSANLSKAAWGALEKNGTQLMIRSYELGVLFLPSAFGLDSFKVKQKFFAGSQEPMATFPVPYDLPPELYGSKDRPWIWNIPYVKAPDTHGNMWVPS
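Steps: enzyme plus compound, 15 min RT; add biotin/phosphotyrosine-FITC oligonucleotide (15 nM final), react 5 min; add donor/acceptor beads (10 ug/ml final), 10 min; read AlphaScreen. Tdp1 at 1 nM final.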
TGFb inhibitor: inhibitors of TGF-b signaling | 410,000 compounds, 1.2% hits | Potency, µM (highest dose often 46.1 µM), usual class: inhibitors | HepG2 CAGA-GFP TGF-b/SMAD3 reporter, GFP fluorescence, 18 h; TGF-beta stimulated, 500 pg/mL final | AID 588855; note: nearly all actives have a fitted effect of over 65% in size
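Per well, imaged GFP fluorescence of HEPG2 CAGA-GFP cells gives the signal; cells get compound, then TGF-beta (500 pg/mL final), 18 h at 37 degrees C; %Activity versus -TGF-beta and +DMSO controls.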
TDP1 cell CPT: DT40-hTDP1 cell growth loss with CPT; 420,000 compounds, 12% hits; AID 686979; chicken DT40 Tdp1-/-;hTDP1 cells + 20 nM CPT, ATP luminescence, 48 h; Potency, µM (series often up to 46.2 µM), usual class: inhibitors; note: nearly all actives have a fitted effect of over 55% in size
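Chicken DT40 Tdp1-/- cells complemented with human TDP1, 400 cells/well, exposed to compounds plus 20 nM camptothecin for at least 48 h at 37 C; viability read as ATP content by CellTiter-Glo luminescence.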
IL-1B inflam inh: inflammasome signaling inhibition, IL-1 beta readout; THP-1 LPS/ATP IL-1B secretion, AlphaLISA, 16 h; stronger effect = lower value; activity change, % at 57.5 µM; 360,000 compounds, 4.7% hits; in the data active = activity change below about -50%; inconclusive = mostly about -30% to -49%
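THP-1 cells pretreated 1 hr with compounds (up to 57.5 uM final), then stimulated with LPS (250 ng/mL final) plus ATP (1.25 mM final); secreted IL-1B measured by AlphaLISA after 16 hr, decreased signal indicating inhibition.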
HepG2 viability: kills HepG2 cells in TGF-b inhibitor counter-screen. HepG2 CAGA-GFP viability, ATP luminescence, 18 h. Potency, µM (doses to about 46.1 µM), usual class: cytotoxic. 410,000 compounds, 0.76% hits. AID 588856
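CellTiter-Glo luminescence gave cytotoxicity after 18 hours at 37 degrees C. The cells were HepG2 CAGA-GFP in 1% FBS DMEM, stimulated with 500 pg/mL TGF-beta after compound addition. %Activity was normalised to no-cell wells (complete cell-killing) and DMSO (no toxicity), and curves were fitted and classified.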
DT40 TDP1 no CPT: qHTS for Inhibitors of human tyrosyl-DNA phosphodiesterase 1 (TDP1): qHTS in cells in absence of CPT; Potency, µM (doses to about 46.2 µM), hits mostly inhibitors; 420,000 compounds, 15% hits; DT40 Tdp1-/- hTDP1 cells, no CPT, ATP luminescence, 48 h; note: nearly all actives have a fitted effect of over 55% in size
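Cells were dispensed at 400 per well, compounds added by pin tool, plates incubated ≥48 hr at 37 °C, then CellTiter-Glo added for 30 min at room temperature before luminescence reading. Line: DT40 Tdp1-/- complemented with hTDP1; camptothecin omitted.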
Each line names hits and unclear results; the compound was inactive in the other large screens. Rows were chosen to be rich in hits. Some 18% of all compounds tested hit in one or more screens of this group. Unless noted, calls come from the whole dose curve; as a rule, active = well fitted curve in the direction sought with a large enough effect; inconclusive = small, poorly fitted or top-dose-only effect, or another doubt; inactive = no such curve, though single readings can be large; an effect the other way counts as inactive or inconclusive.

COc1ccccc1-c1cc2nc(-c3ccccc3)cc(N3CCN(C(=O)c4ccoc4)CC3)n2n1	TGFb inhibitor inconclusive, TDP1 cell CPT 9.2µM, DT40 TDP1 no CPT 5.2µM (no result: TDP1 block)
COC(=O)C1=C[C@@H](C(=O)OC)C2C3=C(C(=O)[C@]2(CC(C)C)NC(=O)c2ccccc2)[C@H](C)n2c(=O)n(C)c(=O)n2[C@@H]3C1 (stereo partly specified)	none (no result: TDP1 cell CPT, IL-1B inflam inh, DT40 TDP1 no CPT)
O=[N+]([O-])c1cc(S(=O)(=O)N2CCCCCC2)ccc1F	TGFb inhibitor inconclusive, TDP1 cell CPT 7.31µM, IL-1B inflam inh inconclusive, DT40 TDP1 no CPT 10.3µM
O=C(Nc1ccc(Cl)cc1Cl)c1cc2ccccc2o1	none (no result: TDP1 block)
Cc1ccc(Sc2cnc(N)nc2C)cc1	TDP1 cell CPT inconclusive, DT40 TDP1 no CPT 16µM
Nc1ccc2c(c1)ncn2CCCn1cnc2cc(N)ccc21	TGFb inhibitor inconclusive, TDP1 cell CPT 21µM, DT40 TDP1 no CPT inconclusive
COc1ccccc1NC(=O)COc1ccc(C(F)(F)F)cc1[N+](=O)[O-]	TDP1 cell CPT inconclusive, DT40 TDP1 no CPT 18.4µM (no result: TDP1 block)
CCOC(=O)C1=C(CNCCc2ccc(Cl)cc2)NC(=O)NC1c1ccc2c(c1)OCO2 (stereo unspecified)	TGFb inhibitor inconclusive, TDP1 cell CPT inconclusive, IL-1B inflam inh inconclusive, DT40 TDP1 no CPT inconclusive
CCC(=O)N1CCc2cc(Br)cc(S(=O)(=O)N3CCCC(C(=O)Nc4ccc(CC)cc4)C3)c21 (stereo unspecified)	TGFb inhibitor inconclusive, DT40 TDP1 no CPT inconclusive (no result: IL-1B inflam inh)
CCOC(=O)N1CCC(N2C(=O)c3ccc(C(=O)Nc4ccc(OC)cc4)cc3C2=O)CC1	none
CCOc1cccc(C2Nc3ccccc3-c3cc(C)nn32)c1O (stereo unspecified)	none (no result: IL-1B inflam inh)
CCC1CCCCN1C(=O)c1c[nH]c2ccc(S(=O)(=O)Nc3cccc(OC)c3)cc2c1=O (stereo unspecified)	none (no result: TDP1 block, IL-1B inflam inh)
COc1cccc(C=C(C(C)=O)C(=O)c2ccccc2)c1	TDP1 cell CPT 21µM, IL-1B inflam inh -113, DT40 TDP1 no CPT 15µM (no result: TDP1 block, TGFb inhibitor, HepG2 viability)
COc1ccc(CNC(=O)CSc2n[nH]c(-c3ccc(OC)cc3)n2)cc1	TDP1 cell CPT 9.2µM, DT40 TDP1 no CPT 13µM (no result: IL-1B inflam inh)
CC(=O)C[C@H]1c2cc(C(F)(F)F)ccc2S(=O)(=O)N1C1CCCCC1	TGFb inhibitor 11µM, TDP1 cell CPT 16µM, IL-1B inflam inh inconclusive, DT40 TDP1 no CPT 21µM (no result: TDP1 block)
COc1ccc(NC2=C(Cl)C(=O)N(c3ccccc3)C2=O)c(OC)c1	TDP1 cell CPT 18µM
Cc1ccc(NC(=O)Cn2c(=O)nc(-c3ccccc3)c3ccccc32)cc1F	none (no result: IL-1B inflam inh)
COC(=O)CC1(C(=O)OC)Oc2ccc(Br)cc2C(=O)N1c1cc(Cl)c(Cl)cc1Cl (stereo unspecified)	TGFb inhibitor inconclusive, TDP1 cell CPT 8.2µM, DT40 TDP1 no CPT 5.8µM
CCC(C)(C)NC(=O)CN(C(=O)CCC(=O)Nc1nccs1)c1ccccc1C	none
O/N=C(\c1ccc(Cl)cc1)c1cc2ccccc2o1	TGFb inhibitor inconclusive, TDP1 cell CPT 18µM, DT40 TDP1 no CPT 18µM
CN1CCN(C(=O)c2cccc(COc3cc(Cl)ccc3Cl)c2)CC1	TDP1 cell CPT inconclusive, DT40 TDP1 no CPT 22µM
COc1cccc(CCNC(=O)c2cc(COc3ccc(C)c(C)c3)on2)c1OC	TDP1 cell CPT inconclusive, DT40 TDP1 no CPT 14.6µM (no result: TDP1 block)
CCOC(=O)N1CCN(C(=O)C2CCN(S(=O)(=O)N3CCC4(CC3)OCCO4)CC2)CC1	none
CCCCCCCCCCOC(=O)Cn1c(COc2ccccc2)[n+](C)c2ccccc21	TGFb inhibitor 11.2µM, TDP1 cell CPT 5.8µM, DT40 TDP1 no CPT 2.59µM (no result: TDP1 block)
CCNC(=S)NNC(=O)c1cc(-c2cccc(OCC)c2)nc2ccccc12	TDP1 cell CPT 15µM, DT40 TDP1 no CPT 10µM
COc1ccc(/C=N/NC(=O)c2cc(-c3ccc4c(c3)OCO4)n[nH]2)cc1OC	TDP1 cell CPT 18µM, IL-1B inflam inh inconclusive, DT40 TDP1 no CPT 12µM
Cc1ccc(NC(=O)c2ccc3ccccc3n2)cc1S(=O)(=O)N(C)C	TDP1 cell CPT inconclusive, DT40 TDP1 no CPT 12µM
CCc1ccc(-c2cc(C)no2)cc1S(=O)(=O)N1CCN(c2ccc(OC)cc2)CC1	TGFb inhibitor inconclusive, TDP1 cell CPT 20.6µM, DT40 TDP1 no CPT inconclusive
C#CCN(C[C@@H]1[C@@H](OC(=O)NC2CCCC2)[C@@H](OC(=O)NC2CCCC2)CN(C(=O)OC(C)C)N1C(=O)OC(C)C)S(=O)(=O)c1ccc(C)cc1	TDP1 cell CPT inconclusive, DT40 TDP1 no CPT 21µM (no result: TDP1 block)
Cc1ccc(S(=O)(=O)N2CCOCC2)cc1C(=O)Nc1ccc(-c2cn3ccsc3n2)cc1	TDP1 cell CPT 11µM, DT40 TDP1 no CPT 11µM
COC(=O)N[C@@H](/C=C/c1ccccc1)C[N+](=O)[O-]	none (no result: TGFb inhibitor, TDP1 cell CPT, IL-1B inflam inh, HepG2 viability, DT40 TDP1 no CPT)
O=C(CN1C(=O)S/C(=C\c2ccc(F)cc2)C1=O)NC1C=CS(=O)(=O)C1 (stereo unspecified)	none
CS/C(N)=N/N=C/c1c(O)ccc2ccccc12	TGFb inhibitor inconclusive, TDP1 cell CPT inconclusive, DT40 TDP1 no CPT 3.7µM
Fc1ccc(CN2C3=NCCCN3c3ccccc32)cc1	TDP1 cell CPT inconclusive, DT40 TDP1 no CPT inconclusive
COCCN(C(=O)c1cc(S(=O)(=O)N2CCCCC2)ccc1Cl)c1c(N)n(CC(C)C)c(=O)[nH]c1=O	none
CC(=O)N(C1CC(C)C(C#N)(C#N)C1(C#N)C#N)N(C)C (stereo unspecified)	TGFb inhibitor inconclusive, TDP1 cell CPT 0.517µM, IL-1B inflam inh -111.6, DT40 TDP1 no CPT 0.581µM
COc1ccc(S(=O)(=O)NCc2cccnc2)cc1NC(=O)c1ccccc1C	none (no result: TDP1 block)
OCC(CO)(CO)N=Cc1c(O)ccc2ccccc12	TDP1 cell CPT inconclusive, DT40 TDP1 no CPT inconclusive
O=C(O)c1ccc(/C=N/Nc2ccc(Cl)nn2)cc1	TDP1 cell CPT inconclusive

Screening results (PubChem BioAssay)
